Experimental data taken from PubChem BioAssay AID2685 (National Center for Advancing Translational Sciences (NCATS), 2010).
Among all 320,000 compounds or so, about 2,100 (0.66%) were called active. Another 53% or so got no clear call; they are omitted. The call rests on the fitted dose curve; in most records, active means well fitted inhibition curve with a large enough effect in the signal ratio, with a control signal flat (not every such curve was filed as active); inconclusive means small, poorly fitted or top-dose-only effect, or effect the other way, or a change in a side signal; inactive means flat fitted curve, though single readings scatter; the % refers to the signal ratio. The full list was thinned out, with actives kept by preference.

Experiment: qHTS Assay for Lipid Storage Modulators in Drosophila S3 Cells;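 on cell number change: cells counted by Cell Tracker Red CMTPX staining in the red channel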; on lipid storage change, negative = inhibition: on the % scale 0 is the no-effect control and ±100 the full control effect
Conditions: BODIPY lipid droplet fluorescence, 18-24 h, cells fed with added oleic acid; cell number change: measured here: cell count max response; series mostly up to 46.1 µM; lipid storage change, negative = inhibition: at the top concentration
Method in brief: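 Drosophila S3 cells loaded with oleic acid (400 uM, as added) and compounds at several concentrations; lipid droplets imaged by 488-nm laser-scanning cytometry, 500–530 nm intensity and object ratio to cell channel. Percent activity normalized to 20 uM Triacsin C.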
Potency means the concentration at half of the fitted maximal effect.

SMILES	lipid storage change, negative = inhibition	cell number change	Potency	outcome
COc1ccccc1NS(=O)(=O)c1cccc(C(=O)N2CCN(C/C=C/c3ccccc3)CC2)c1	-18.7% (inactive)	-3.91%		
CN(C(=O)c1cccc(NC(=O)c2ccco2)c1)c1ccccc1	27% (inactive)	8.03%		
Cc1cc(=O)oc2cc(OCC(=O)NCCCN3CCCC3=O)c(Cl)cc12		-17.4%		inactive
C[C@H](NC(=O)[C@H]1N2C(=O)c3ccccc3C2SC1(C)C)C(=O)N1CCC[C@H]1C(=O)O (some centres undefined)	26.5% (inactive)			
O=C(CN1CCCC1)N1c2ccccc2C=Cc2ccccc21	8.55% (inactive)	-13.2%		
O=C1Cc2ccccc2N1c1ccccc1	8.9% (inactive)	11.5%		
COC(=O)[C@H](CCSC)NC(=O)Nc1cc(C)ccc1C				inactive
COc1cc(OC)cc(C(=O)N(Cc2nc(-c3cccc(C)c3)no2)C(C)C)c1				inactive
CCOc1ccccc1CN1CCNC(=O)C1CC(=O)NCCc1ccccn1 (centres undefined)	-15.3% (inactive)	-15.8%		
CCn1cc([N+](=O)[O-])c(C(=O)N2CCCCCC2)n1	0.775% (inactive)	11.5%		
COc1ccc(S(N)(=O)=O)cc1-c1nnc2c3ccccc3c(C)nn12	-0.656% (inactive)	-15.7%		
CC(C)NS(=O)(=O)c1ccc(CCC(=O)NCc2ccccn2)cc1	21.7% (inactive)	6.74%		
Cc1cccc(OCCC(=O)NNC(=O)c2ccoc2C)c1	5.46% (inactive)	-9.1%		
CCCCNC(=S)NNC(=O)c1cccnc1	5.02% (inactive)	0.804%		
CCOc1ccc(NC(=O)Nc2cccc(C(=O)O)c2)cc1	5.5% (inactive)	14.2%		
Cc1cc(=O)n(C)c(=O)n1CCCCOc1cccc([N+](=O)[O-])c1	11.3% (inactive)	11.9%		
Cc1nnc(SCc2ccc(F)cc2)s1		-1.22%	2.06 µM (active)	
CN1CCCN(C(=O)c2ccccc2Cl)CC1	-22.4% (inactive)	-6.61%		
NNC(=O)c1ccc2[nH]c3c(c2c1)CCCC3	6.92% (inactive)	7%		
Cc1ccc(NC(=O)c2cccs2)cc1NC(=O)c1cccc(F)c1		9.07%		inactive
CN(Cc1c(F)cccc1Cl)C(=O)c1cc2ccccc2o1	4.71% (inactive)			
COC(=O)c1cc2c(=O)c3ccccc3oc2nc1C	-1.05% (inactive)	21.3%		
COc1cc(NC(=O)CCc2c(C)[nH]c(=O)c(C#N)c2C)cc(OC)c1		-2.94%	0.058 µM (active)	
O=C(c1ccccc1)c1nc2c(n1O)CCCCC2				inactive
CC(=O)c1c(C)[nH]c(C(=O)OCC(=O)N2CC(=O)Nc3ccccc32)c1C	20.9% (inactive)	17.6%		
CCOC(=O)c1cccc(NS(=O)(=O)Cc2ccccc2)c1	-7.72% (inactive)	-5.1%		
COc1ccc(C(C)=O)cc1COC(=O)c1cc(=O)c2ccccc2o1		5.13%	18.4 µM (active)	

SMILES	lipid storage change, negative = inhibition	cell number change	Potency	outcome
CC(=O)Nc1ccc(S(=O)(=O)NC(CC(=O)NC2CCCCC2C)C(C)C)cc1 (centres undefined)				inactive
CCOC(=S)SCC(=O)Nc1nc(-c2ccccc2)cs1		-22.6%	23.1 µM (active)	
COc1ccccc1-n1c(SCC(=O)N2CCOCC2)nc(O)cc1=O		-21.1%		inactive
CC(Sc1nccn1C)C(=O)c1ccc(Br)cc1 (centres undefined)		8.97%	18.4 µM (active)	
COC(=O)C1(CCSC)NC(c2ccc(O)cc2)C2C(=O)N(c3ccc4c(c3)OCCO4)C(=O)C21 (centres undefined)	9.79% (inactive)	9.07%		
CN1CCN(C(=O)C(=O)c2cn(CC(=O)N3CCCC3)c3ccccc23)CC1	-2.97% (inactive)	-8.67%		
O=C(CN1C(=O)CCS(=O)(=O)c2ccccc21)Nc1cccc(Cl)c1	0.523% (inactive)	-9.4%		
COc1cc(OC)cc(C(=O)/C=C2\Sc3ccccc3N2C)c1	0.116% (inactive)	2.87%		
COc1ccc(NC(C)=O)cc1S(=O)(=O)NC(Cc1ccccc1)C(=O)O (centres undefined)	17.4% (inactive)	-4.53%		
COc1ccc(N2CCN(C(=O)COC(=O)/C=C/c3ccc(OC(F)F)cc3)CC2)cc1	12.6% (inactive)			
CCN1CCN(CC(=O)Nc2ccc(OC(F)(F)F)cc2)CC1	-6.43% (inactive)	-11.2%		
COc1ccc(Br)cc1CN(C)C(=O)c1ccc2c(c1)NC(=O)C(C)S2 (centres undefined)	4.83% (inactive)			
CCc1nn(CC(=O)NCCCN(CC)c2cccc(C)c2)c(=O)c2cc3occc3n12	8.48% (inactive)	-11.1%		
Cn1cc(CN2CCC(N3CCNC(=O)CC3)CC2)c(-c2ccccc2F)n1	-10.8% (inactive)	-9.69%		
Cc1cc(F)c(F)c(C(=O)N2C(C)CCCC2C)c1Cl (centres undefined)	-11.4% (inactive)	0.056%		
CCOC(=O)C1(CC2CC2)CCN(C(=O)c2cccnc2C)CC1	6.98% (inactive)	26%		
O=C(COC(=O)CCc1c[nH]c2ccccc12)Nc1ccc([N+](=O)[O-])cc1	-0.164% (inactive)	-0.284%		
COc1ccc(-c2csc(NC(=O)CN3C(=O)NC4(CCCC4)C3=O)n2)c(OC)c1			6.51 µM (active)	
Cc1ccccc1NC(=O)C(=O)Nc1ccccc1C	7.41% (inactive)	0.926%		
COc1cn(-c2ccccc2)nc1C(=O)Nc1ccccc1		5.86%	0.92 µM (active)	
CC(NC(=O)CN(c1ccc(F)cc1)S(C)(=O)=O)c1ccccc1 (centres undefined)		-10.2%	4.11 µM (active)	
Cc1cc(C)cc(NC(=O)C(=S)NCc2ccccc2)c1	-0.376% (inactive)	9.48%		
CCCCCCC(=O)Oc1ccc(N2C(=O)CCC2=O)cc1	0.0787% (inactive)	-4.94%		
Nc1ccc(C(=O)N/N=C/c2c[nH]c3ccccc23)cc1	9.89% (inactive)	14.6%		
O=C(Nc1ccccc1)N(CCN1CCOCC1)Cc1cccc(Cl)c1	16.6% (inactive)	-10.2%		
COC(=O)c1ccc2c(c1)C(C)(C)C(/C=C/c1ccc(O)cc1)=[N+]2C		1%	5.17 µM (active)	
COc1cc(C(=O)NCc2nnc(SCC(=O)Nc3cc(C)cc(C)c3)o2)cc(OC)c1OC	5.11% (inactive)	6.53%		
